# Measurements reported in ChEMBL document CHEMBL1961873, “Compounds: GSK PKIS; Assays: Nanosyn kinase panel” (2012).
# Key:
# [1] = molecular target: Sphingosine kinase 1 (Homo sapiens) (UniProt Q9NYA1); conditions: at 1 µM;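 note: mean SPHK1 inhibition value reported from the GSK PKIS kinase panel screen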
# [2] = molecular target: T1, Sphingosine kinase 2 (Homo sapiens) (UniProt Q9NRA0); conditions: at 0.1 µM
# T1 sequence (whole entry): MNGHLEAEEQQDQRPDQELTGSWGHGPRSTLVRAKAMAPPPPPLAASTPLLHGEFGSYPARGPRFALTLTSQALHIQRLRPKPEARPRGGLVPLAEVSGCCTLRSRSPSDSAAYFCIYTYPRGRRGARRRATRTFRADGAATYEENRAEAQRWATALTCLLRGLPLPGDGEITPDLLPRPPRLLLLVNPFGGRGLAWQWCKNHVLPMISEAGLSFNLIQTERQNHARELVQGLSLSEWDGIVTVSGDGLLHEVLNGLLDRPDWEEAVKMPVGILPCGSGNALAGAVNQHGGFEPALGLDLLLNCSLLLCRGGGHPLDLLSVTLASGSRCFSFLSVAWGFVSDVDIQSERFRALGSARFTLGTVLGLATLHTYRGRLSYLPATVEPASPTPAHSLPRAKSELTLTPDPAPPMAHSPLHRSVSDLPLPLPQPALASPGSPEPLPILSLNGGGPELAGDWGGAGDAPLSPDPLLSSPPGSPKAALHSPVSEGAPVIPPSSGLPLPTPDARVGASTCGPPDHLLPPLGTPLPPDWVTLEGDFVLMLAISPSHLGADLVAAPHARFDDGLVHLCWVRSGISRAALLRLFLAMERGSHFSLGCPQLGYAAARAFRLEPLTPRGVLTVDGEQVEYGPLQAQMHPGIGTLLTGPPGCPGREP
# [3] = molecular target: T1, Sphingosine kinase 2 (Homo sapiens); conditions: at 1 µM
# [4] = molecular target: Casein kinase II subunit alpha (Homo sapiens) (UniProt P68400); conditions: at 0.1 µM
# [5] = molecular target: Casein kinase II subunit alpha (Homo sapiens) (UniProt P68400); conditions: at 1 µM
# [6] = molecular target: T2, Inhibitor of nuclear factor kappa-B kinase subunit alpha (Homo sapiens) (UniProt O15111); conditions: at 0.1 µM
# T2 sequence (whole entry): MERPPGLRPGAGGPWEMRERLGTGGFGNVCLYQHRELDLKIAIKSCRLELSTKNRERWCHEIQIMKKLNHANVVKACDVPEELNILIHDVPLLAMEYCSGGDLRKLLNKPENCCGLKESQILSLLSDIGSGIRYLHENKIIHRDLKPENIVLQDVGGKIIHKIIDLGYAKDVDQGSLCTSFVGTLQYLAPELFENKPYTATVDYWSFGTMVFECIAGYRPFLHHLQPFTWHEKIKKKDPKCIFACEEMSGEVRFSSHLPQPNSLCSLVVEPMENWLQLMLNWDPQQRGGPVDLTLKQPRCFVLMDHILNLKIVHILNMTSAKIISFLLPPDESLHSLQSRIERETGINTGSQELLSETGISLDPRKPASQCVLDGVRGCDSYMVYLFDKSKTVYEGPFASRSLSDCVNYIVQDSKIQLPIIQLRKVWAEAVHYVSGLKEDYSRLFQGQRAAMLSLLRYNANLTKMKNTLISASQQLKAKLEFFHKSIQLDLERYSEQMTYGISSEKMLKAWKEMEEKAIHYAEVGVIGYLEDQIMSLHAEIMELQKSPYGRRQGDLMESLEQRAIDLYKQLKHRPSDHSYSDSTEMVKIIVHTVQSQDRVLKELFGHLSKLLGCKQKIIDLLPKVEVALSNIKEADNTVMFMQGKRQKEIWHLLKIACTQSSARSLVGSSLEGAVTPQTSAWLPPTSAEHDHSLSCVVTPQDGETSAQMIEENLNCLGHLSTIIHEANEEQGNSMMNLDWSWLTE
# [7] = molecular target: T2, Inhibitor of nuclear factor kappa-B kinase subunit alpha (Homo sapiens); conditions: at 1 µM
# [8] = molecular target: T3, Inhibitor of nuclear factor kappa-B kinase subunit beta (Homo sapiens) (UniProt O14920); conditions: at 0.1 µM
# T3 sequence (whole entry): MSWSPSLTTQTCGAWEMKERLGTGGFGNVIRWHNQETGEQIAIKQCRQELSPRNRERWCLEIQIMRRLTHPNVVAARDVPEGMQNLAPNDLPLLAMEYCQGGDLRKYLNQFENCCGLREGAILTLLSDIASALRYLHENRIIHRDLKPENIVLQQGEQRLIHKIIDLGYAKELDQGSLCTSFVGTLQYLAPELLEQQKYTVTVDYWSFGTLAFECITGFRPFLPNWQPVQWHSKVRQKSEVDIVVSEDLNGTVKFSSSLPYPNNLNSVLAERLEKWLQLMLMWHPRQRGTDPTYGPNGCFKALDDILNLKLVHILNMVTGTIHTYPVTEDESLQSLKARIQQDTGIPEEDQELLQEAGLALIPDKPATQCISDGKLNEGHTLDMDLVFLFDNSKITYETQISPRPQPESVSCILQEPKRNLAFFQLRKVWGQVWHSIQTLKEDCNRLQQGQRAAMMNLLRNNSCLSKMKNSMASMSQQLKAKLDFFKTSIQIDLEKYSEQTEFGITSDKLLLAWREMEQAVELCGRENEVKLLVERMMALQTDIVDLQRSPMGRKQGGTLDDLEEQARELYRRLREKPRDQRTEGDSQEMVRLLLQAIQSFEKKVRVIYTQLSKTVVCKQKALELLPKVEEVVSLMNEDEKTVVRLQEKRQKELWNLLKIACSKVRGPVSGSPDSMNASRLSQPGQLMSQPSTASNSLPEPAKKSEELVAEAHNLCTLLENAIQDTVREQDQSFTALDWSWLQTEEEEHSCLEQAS
# [9] = molecular target: T3, Inhibitor of nuclear factor kappa-B kinase subunit beta (Homo sapiens); conditions: at 1 µM
# [10] = molecular target: T4, Inhibitor of nuclear factor kappa-B kinase subunit epsilon (Homo sapiens) (UniProt Q14164); conditions: at 0.1 µM
# T4 sequence (whole entry): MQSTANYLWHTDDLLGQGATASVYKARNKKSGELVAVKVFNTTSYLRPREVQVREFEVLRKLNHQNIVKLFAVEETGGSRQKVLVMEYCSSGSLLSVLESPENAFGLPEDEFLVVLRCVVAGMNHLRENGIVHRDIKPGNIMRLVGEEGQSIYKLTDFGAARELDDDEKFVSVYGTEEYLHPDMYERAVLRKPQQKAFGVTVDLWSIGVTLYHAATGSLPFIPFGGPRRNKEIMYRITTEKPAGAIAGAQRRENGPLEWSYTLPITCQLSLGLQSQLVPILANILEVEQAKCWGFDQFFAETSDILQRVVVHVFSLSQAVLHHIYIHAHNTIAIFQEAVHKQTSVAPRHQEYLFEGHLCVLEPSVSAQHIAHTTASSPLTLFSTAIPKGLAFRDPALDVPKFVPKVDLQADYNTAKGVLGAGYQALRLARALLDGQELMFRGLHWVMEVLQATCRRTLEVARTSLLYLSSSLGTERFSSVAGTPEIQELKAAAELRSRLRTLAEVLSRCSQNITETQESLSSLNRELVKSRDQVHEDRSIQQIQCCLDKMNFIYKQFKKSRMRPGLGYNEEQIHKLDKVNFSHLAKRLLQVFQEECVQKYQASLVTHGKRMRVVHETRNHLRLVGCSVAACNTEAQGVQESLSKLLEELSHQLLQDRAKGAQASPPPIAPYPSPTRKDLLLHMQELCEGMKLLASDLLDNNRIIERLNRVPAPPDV
# [11] = molecular target: T4, Inhibitor of nuclear factor kappa-B kinase subunit epsilon (Homo sapiens); conditions: at 1 µM
# [12] = molecular target: T5, Serine/threonine-protein kinase Nek1 (Homo sapiens) (UniProt Q96PY6); conditions: at 0.1 µM
# T5 sequence (whole entry): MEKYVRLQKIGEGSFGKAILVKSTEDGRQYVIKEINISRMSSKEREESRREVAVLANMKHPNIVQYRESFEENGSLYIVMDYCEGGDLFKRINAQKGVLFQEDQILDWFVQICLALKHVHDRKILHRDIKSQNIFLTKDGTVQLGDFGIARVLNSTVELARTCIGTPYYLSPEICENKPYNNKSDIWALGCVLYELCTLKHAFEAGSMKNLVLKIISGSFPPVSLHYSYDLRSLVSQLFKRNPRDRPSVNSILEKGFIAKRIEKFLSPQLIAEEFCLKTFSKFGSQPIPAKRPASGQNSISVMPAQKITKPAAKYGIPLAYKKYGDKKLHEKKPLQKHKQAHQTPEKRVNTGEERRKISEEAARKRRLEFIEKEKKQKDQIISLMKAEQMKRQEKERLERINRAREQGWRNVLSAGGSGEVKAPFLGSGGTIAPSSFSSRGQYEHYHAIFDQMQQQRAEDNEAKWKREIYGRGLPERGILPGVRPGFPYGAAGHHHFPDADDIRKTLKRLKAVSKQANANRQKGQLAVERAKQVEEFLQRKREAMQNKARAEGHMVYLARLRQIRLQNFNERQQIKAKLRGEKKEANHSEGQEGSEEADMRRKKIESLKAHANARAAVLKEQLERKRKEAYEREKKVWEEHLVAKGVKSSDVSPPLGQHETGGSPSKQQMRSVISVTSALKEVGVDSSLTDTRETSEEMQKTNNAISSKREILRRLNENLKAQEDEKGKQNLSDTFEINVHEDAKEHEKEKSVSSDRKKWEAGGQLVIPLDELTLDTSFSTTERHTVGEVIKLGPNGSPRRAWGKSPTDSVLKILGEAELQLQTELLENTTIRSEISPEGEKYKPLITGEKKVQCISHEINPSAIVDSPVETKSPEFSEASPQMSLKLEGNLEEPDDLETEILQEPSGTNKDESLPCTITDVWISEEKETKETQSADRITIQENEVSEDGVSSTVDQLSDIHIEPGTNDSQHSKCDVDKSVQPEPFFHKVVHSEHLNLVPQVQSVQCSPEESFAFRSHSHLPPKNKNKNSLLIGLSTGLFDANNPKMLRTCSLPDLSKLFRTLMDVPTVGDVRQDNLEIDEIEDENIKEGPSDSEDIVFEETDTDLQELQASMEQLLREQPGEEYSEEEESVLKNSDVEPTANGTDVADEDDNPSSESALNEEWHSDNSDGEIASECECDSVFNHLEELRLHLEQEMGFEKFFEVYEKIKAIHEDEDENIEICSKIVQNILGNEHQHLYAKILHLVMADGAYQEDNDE
# [13] = molecular target: T5, Serine/threonine-protein kinase Nek1 (Homo sapiens); conditions: at 1 µM
# [14] = molecular target: T6, Serine/threonine-protein kinase Nek2 (Homo sapiens) (UniProt P51955); conditions: at 0.1 µM
# T6 sequence (whole entry): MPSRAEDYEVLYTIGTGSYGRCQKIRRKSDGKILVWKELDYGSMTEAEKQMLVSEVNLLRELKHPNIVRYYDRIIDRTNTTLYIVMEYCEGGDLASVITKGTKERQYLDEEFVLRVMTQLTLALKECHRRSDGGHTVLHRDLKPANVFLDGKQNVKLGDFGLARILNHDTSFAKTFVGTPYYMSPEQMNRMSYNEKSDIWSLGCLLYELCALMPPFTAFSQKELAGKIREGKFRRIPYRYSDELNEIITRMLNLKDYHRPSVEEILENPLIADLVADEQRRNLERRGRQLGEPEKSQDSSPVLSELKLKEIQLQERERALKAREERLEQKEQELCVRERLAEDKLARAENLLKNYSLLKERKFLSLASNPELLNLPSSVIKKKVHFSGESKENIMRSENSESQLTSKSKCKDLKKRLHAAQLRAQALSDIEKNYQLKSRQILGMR
# [15] = molecular target: T6, Serine/threonine-protein kinase Nek2 (Homo sapiens); conditions: at 1 µM
# [16] = molecular target: Serine/threonine-protein kinase Nek6 (Homo sapiens) (UniProt Q9HC98); conditions: at 0.1 µM
# [17] = molecular target: Serine/threonine-protein kinase Nek6 (Homo sapiens) (UniProt Q9HC98); conditions: at 1 µM
# [18] = molecular target: Serine/threonine-protein kinase Nek7 (Homo sapiens) (UniProt Q8TDX7); conditions: at 0.1 µM
# [19] = molecular target: Serine/threonine-protein kinase Nek7 (Homo sapiens) (UniProt Q8TDX7); conditions: at 1 µM
# [20] = molecular target: T7, Serine/threonine-protein kinase Nek9 (Homo sapiens) (UniProt Q8TD19); conditions: at 0.1 µM;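 note: reported value is the mean percent inhibition of NEK9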
# T7 sequence (whole entry): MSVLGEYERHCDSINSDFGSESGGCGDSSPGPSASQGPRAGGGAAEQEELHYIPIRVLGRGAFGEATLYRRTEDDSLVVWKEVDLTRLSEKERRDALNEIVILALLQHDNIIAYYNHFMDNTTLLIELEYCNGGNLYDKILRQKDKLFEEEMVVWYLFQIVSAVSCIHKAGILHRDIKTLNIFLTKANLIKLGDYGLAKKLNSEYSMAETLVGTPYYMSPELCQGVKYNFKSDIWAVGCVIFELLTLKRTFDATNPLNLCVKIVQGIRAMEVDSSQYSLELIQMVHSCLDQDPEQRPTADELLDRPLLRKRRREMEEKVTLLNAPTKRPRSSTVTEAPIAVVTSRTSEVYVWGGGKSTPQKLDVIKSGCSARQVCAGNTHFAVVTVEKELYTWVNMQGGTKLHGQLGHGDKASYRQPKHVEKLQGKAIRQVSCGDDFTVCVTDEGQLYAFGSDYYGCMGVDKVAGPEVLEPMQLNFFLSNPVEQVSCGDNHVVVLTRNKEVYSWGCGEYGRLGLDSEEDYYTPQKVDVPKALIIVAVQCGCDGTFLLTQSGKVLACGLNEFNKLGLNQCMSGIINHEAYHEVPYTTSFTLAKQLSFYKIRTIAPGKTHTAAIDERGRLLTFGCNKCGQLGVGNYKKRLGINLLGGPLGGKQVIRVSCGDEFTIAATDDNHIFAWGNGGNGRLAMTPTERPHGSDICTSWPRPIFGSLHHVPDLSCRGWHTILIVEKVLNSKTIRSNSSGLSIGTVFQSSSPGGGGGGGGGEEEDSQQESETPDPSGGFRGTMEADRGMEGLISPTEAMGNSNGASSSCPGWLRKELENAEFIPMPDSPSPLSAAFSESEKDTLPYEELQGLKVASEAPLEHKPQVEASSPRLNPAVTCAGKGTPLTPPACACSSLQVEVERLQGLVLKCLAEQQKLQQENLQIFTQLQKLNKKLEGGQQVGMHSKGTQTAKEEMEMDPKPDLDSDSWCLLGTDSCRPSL
# Sequence of Serine/threonine-protein kinase Nek7 (Homo sapiens) (Q8TDX7 whole entry, looked up): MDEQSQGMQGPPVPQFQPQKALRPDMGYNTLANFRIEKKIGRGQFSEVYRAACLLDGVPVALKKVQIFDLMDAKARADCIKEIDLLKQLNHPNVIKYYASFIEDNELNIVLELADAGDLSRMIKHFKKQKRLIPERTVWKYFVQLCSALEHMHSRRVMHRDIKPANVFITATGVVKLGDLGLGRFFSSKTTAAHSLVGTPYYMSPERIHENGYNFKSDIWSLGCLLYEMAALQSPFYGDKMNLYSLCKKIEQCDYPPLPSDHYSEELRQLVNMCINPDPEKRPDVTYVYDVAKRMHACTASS
# Sequence of Casein kinase II subunit alpha (Homo sapiens) (P68400 whole entry, looked up): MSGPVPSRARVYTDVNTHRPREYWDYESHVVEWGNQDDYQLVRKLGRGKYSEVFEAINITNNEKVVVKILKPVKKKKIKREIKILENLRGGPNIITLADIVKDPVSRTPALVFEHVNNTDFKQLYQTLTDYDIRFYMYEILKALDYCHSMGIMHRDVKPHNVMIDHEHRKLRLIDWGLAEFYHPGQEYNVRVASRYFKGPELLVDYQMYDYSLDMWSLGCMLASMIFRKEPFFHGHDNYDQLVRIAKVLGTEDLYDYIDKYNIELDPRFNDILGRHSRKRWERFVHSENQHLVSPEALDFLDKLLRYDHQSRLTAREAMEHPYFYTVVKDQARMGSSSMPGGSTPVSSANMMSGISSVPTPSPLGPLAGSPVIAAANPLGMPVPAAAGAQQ
# Sequence of Serine/threonine-protein kinase Nek6 (Homo sapiens) (Q9HC98 whole entry): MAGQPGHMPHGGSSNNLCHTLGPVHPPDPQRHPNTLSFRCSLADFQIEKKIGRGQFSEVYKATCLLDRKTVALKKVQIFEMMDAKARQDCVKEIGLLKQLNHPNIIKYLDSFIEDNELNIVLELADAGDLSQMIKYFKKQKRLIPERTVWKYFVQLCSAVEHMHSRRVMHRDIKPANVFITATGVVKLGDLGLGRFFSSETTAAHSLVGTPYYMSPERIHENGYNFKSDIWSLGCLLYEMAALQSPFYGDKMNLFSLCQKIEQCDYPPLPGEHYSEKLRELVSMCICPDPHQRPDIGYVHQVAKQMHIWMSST
# Sequence of Sphingosine kinase 1 (Homo sapiens) (Q9NYA1 whole entry): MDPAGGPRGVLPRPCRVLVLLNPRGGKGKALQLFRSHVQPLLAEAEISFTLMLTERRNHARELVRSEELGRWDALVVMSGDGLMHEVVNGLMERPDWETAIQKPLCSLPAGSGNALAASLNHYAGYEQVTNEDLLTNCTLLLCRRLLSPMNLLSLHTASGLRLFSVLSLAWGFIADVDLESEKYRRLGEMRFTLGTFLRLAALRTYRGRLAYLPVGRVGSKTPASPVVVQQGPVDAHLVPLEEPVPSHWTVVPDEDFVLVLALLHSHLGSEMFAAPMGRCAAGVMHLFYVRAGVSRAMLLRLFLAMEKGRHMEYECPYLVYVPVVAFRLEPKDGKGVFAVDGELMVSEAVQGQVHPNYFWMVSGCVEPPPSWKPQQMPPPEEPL
smiles,measurement,setting,value
C#Cc1cccc(Nc2ncnc3ccc(OCCCCNCCS(C)(=O)=O)cc23)c1,inhibition,[1],-0.99%
same,inhibition,[2],-0.09%
same,inhibition,[3],0.04%
same,inhibition,[4],4.02%
same,inhibition,[5],9.21%
same,inhibition,[6],5.89%
same,inhibition,[7],12.2%
same,inhibition,[8],6.73%
same,inhibition,[9],9.06%
same,inhibition,[10],7.86%
same,inhibition,[11],9.33%
same,inhibition,[12],3.06%
same,inhibition,[13],8.52%
same,inhibition,[14],5.28%
same,inhibition,[15],6.09%
same,inhibition,[16],3.67%
same,inhibition,[17],3.84%
same,inhibition,[18],4.76%
same,inhibition,[19],3.44%
same,inhibition,[20],8.12%
